Article PMC12136788
Positions count from the first letter of the chain named. Over roughly 24,000 sequences, “enrichment r” has its median near 0.99; the highest 2% begin near 3.7. The list comes from a sample in which the highest values are over-represented; it also holds similar and randomly drawn sequences.

T1: UNK ZnF1-3 (human, UniProt Q9C0B0 31-174)
T1 sequence: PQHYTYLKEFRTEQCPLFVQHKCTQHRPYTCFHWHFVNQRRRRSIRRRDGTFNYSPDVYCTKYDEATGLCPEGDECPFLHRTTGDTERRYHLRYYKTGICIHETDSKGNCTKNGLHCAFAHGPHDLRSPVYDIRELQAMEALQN

B1: chr22:19452774:19452775:-_ENSG00000070010_ENST00000399523|hu_hu|hu_hu_hu_mus_False|58_88 (ssRNA)
RNA: GGGAGUUCUACAGUCCGACGAUCCUUCUCAUUGUAGUUGAUAGCAAUCACAUCCCCAGUCGUCAGACAGGCGAAGUUCCUAAGUGCAUUUUCUAAUACCGCUUUAGGGUUGGUAAUAUCCAGGAAGUCUGGGCUCUGAGGCUGCAACAGAGGAUUGAGCAUCA
B2: 91655523_91655643_1000_CDS_ENSMUSG00000022961_ENSMUST00000114036|mouse|control|control (ssRNA)
RNA: GGGAGUUCUACAGUCCGACGAUCCUCCGAUGGUGCUUCUACAGGCUGCUCUGGCAAUCUUUGCACGUCAGUUGUAGAUGACUCUGGAAAAUCCAUUGUUGAUGGGCUUGGUUCAGGGUGCACCUCAGUAGGUGUCUCUGACACCAACAGAGGAUUGAGCAUCA
B3: chr16:2011185:2011186:+_ENSG00000140990_ENST00000268668|hu_hu|motif|central (ssRNA)
RNA: GGGAGUUCUACAGUCCGACGAUCCACGCGGCGGUACUGCCGGUGGUAGUAGUAAUACCUGUUCUUUGCGUGCUGCCGCUCGGUAAAUUCUCUCACGAGGGUCACGGGUCGGUCCACGAUGAGGUCGAACGCUUUCAUCAUGUACAACAGAGGAUUGAGCAUCA
B4: chr10:75542919:75542920:+_ENSG00000172586_ENST00000372833|hu_mus|FALSE|FALSE (ssRNA)
RNA: GGGAGUUCUACAGUCCGACGAUCUGAGAGUUCAUUGAAAAUAUUUCUCCAUUUUCAGAUGAGAUGAGAUUUGUUGGGAAAUCUCUGUAACAACUUGGUCAUCUUGUGGGGAGAUAAACUCUCGGACUGUCCCAGAGACUCCUGCAACAGAGGAUUGAGCAUCA
B5: chr15:85967975:85967976:+_ENSMUSG00000035900_ENSMUST00000088931|mus_mus|motif|central (ssRNA)
RNA: GGGAGUUCUACAGUCCGACGAUCACAGAGCAUUUUAGGUUUAUUAAAUAAAAAUUAUAAUUUAUACAAGACUUUGUAUCGGAACAAGGUUUUCUUUUUUUAAAAAAAAAAGUGACAGAGGAUUUUUUUUCCUAUCAGUUCUUUCAACAGAGGAUUGAGCAUCA
B6: chr15:85967975:85967976:+_ENSMUSG00000035900_ENSMUST00000088931|mus_mus|FALSE|FALSE (ssRNA)
RNA: B5 RNA with G80U, G81A
B7: chr5:162868235:162868236:+_ENSG00000113328_ENST00000340828|hu_hu|motif|central (ssRNA)
RNA: GGGAGUUCUACAGUCCGACGAUCCCAACACACCUUCUCCAAUACAAUCUUUUCCAUUCUCAUCAAGUCUGAAACCGUAAACCGGUAUUGACUUAUUCGGAUCAAGUCAGUUGCCAAUGGGACAUUCCUUUCCUCUUCUAUUGACAACAGAGGAUUGAGCAUCA
B8: chr9:14812383:14812384:-_ENSMUSG00000031934_ENSMUST00000164273|mus_mus|mus_mus_mus_hu_True|28_108 (ssRNA)
RNA: GGGAGUUCUACAGUCCGACGAUCAUAGCUCAAGUAGAUACACGCUAACAGUAUAAUGAUGAGUGUCAGCAGGCGGCAGCUAAUGUACUUGAUGAUUAAAUUAUUAGAGUUCUUUUUUGUCUUCAAGUACUGCUCCACAAUUGGCAACAGAGGAUUGAGCAUCA
B9: chr2:160855017:160855018:-_ENSMUSG00000057133_ENSMUST00000039782|mus_mus|FALSE|FALSE (ssRNA)
RNA: GGGAGUUCUACAGUCCGACGAUCAUCCUUUUCCAGUUCUUCCAUUGUGGCCCAUUUACAAUGUAAAUAGGAAAAAUUUCUAUACUUAACGUAGAAAAGCUCUAGGUCGAAUGGAGGUUCUCCUGGGUGAACCUCCUGGACAGUCAACAGAGGAUUGAGCAUCA
B10: chr7:150915252:150915253:-_ENSG00000033050_ENST00000287844|hu_mus|FALSE|FALSE (ssRNA)
RNA: GGGAGUUCUACAGUCCGACGAUCCUUCCCUGCUCCAUUGGGUCCUACCAGAGCCACUCGUGUGUCAAGAUCAAUACCAAAUUCUAGAUUAUUGUAGAUGCAAGGCCCGUCUUUCGUAUAUUUGAAGCUCACGUUCUGCACCAUCAACAGAGGAUUGAGCAUCA
B11: chr2:78753848:78753849:+_ENSMUSG00000027011_ENSMUST00000028398|mus_mus|FALSE|FALSE (ssRNA)
RNA: GGGAGUUCUACAGUCCGACGAUCGUUAUCUCCUUUAGGCCCAGCACUGCAGUUAGGAGGAGGAUCAAGGGUUAUCUCUGCUAGCUCCUUCUGAAUUCUUUUAGCACUAGUGGAUAACUUAGCAGUCGUUUUGCUAGAGAGUUUCAACAGAGGAUUGAGCAUCA
B12: chr11:43534790:43534791:+_ENSMUSG00000044950_ENSMUST00000129229|mus_mus|FALSE|FALSE (ssRNA)
RNA: GGGAGUUCUACAGUCCGACGAUCUCUGAUUUUCUCAUGUGUUCUCCAUUCAUUAAACAAGAAAAAUUAAGGGGUUUCAUACUAUGUAUUUAGCAAAGACAAGGAAAUCUGAAAUCUCUGUUAAGAAUUCAUGUUCCAUGCACCCAACAGAGGAUUGAGCAUCA
B13: chr11:30747457:30747458:+_ENSMUSG00000040850_ENSMUST00000041231|mus_mus|motif|central (ssRNA)
RNA: GGGAGUUCUACAGUCCGACGAUCACCCUUAAAGAGGCAGAAACGCCGGGGACUAAACUUAUCUCUUCCUUUUCUGUCUUCGGAAGAUAGAAAUGUGAUUAACUGCUCAACAAACUUAGGAUCAGAAAAACGAUCAUAUAUAAUCAACAGAGGAUUGAGCAUCA
B14: chr2:4828950:4828951:+_ENSMUSG00000026662_ENSMUST00000115019|mus_hu|motif|central (ssRNA)
RNA: GGGAGUUCUACAGUCCGACGAUCUAAAAUCUAGUUUUUCCCGAUAAAUUGUACUUUAGGCAAAACCCUCCCAACGCUUCGGAAAUAAUACUAAAAGGGGCAUCUGAUUAUACAAGAGCAAUUUAAAAAAUUAAAUAUUUAUUUCAACAGAGGAUUGAGCAUCA
B15: chr2:4828950:4828951:+_ENSMUSG00000026662_ENSMUST00000115019|mus_hu|FALSE|FALSE (ssRNA)
RNA: B14 RNA with G80U, G81A
B16: chr1:39494447:39494448:+_ENSG00000168653_ENST00000372967|hu_mus|hu_hu_hu_mus_False|68_88 (ssRNA)
RNA: GGGAGUUCUACAGUCCGACGAUCGCACCGAGCGGCGUUCUUAUAGGGCUGUUCACCGCUUAGGAACGUCAACCAUCGGUCCAGGCUGAUGCCCAGCUUUUUCUGUAUGUCAAGGAAAGGCAUGGCUCUGCAGUGCCCUUGUCACAACAGAGGAUUGAGCAUCA
B17: chr14:76904540:76904541:+_ENSMUSG00000022010_ENSMUST00000022587|mus_hu|motif|central (ssRNA)
RNA: GGGAGUUCUACAGUCCGACGAUCAAAGAAAUUGAAAAAUGUCUCAGUUGGUAAACUCCUAGAUCCAUCGCCACUGGUCGGCACCAUUGGGAUUUCAUGCAAUUGCAGCCAAAAACACCCUCGUGGAAAAAAAGAGGGAACACCCAACAGAGGAUUGAGCAUCA
B18: chr10:1038518:1038519:+_ENSG00000107937_ENST00000545048|hu_hu|hu_hu_hu_mus_False|28_58 (ssRNA)
RNA: GGGAGUUCUACAGUCCGACGAUCCAGUCUGUCAUGGUAAUUCUGUUGAGUAAAUUUGACUUUUCUCAUAUAAAAAUGUCUAAUGCGAUGAAUUUGAUAAUGUUUAUGAAUAACGGUUGGAGUCUUUCGUUGAGUCUUGGAUAACAACAGAGGAUUGAGCAUCA
B19: chr7:90019461:90019462:+_ENSMUSG00000057706_ENSMUST00000082237|mus_hu|FALSE|FALSE (ssRNA)
RNA: GGGAGUUCUACAGUCCGACGAUCCGUCACAAUUGUGUGAUUAUUAAAAUAAUACAGUGUUCUUUGCCAUAAGGCCAUACUAAAAUAAAAAGAUUUAACCCAGCUACAAAAAAGUUCACUGAACUUAAAUUAAAAUACUUGUAACAACAGAGGAUUGAGCAUCA
B20: chr15:88518400:88518401:-_ENSMUSG00000022387_ENSMUST00000109381|mus_hu|FALSE|FALSE (ssRNA)
RNA: GGGAGUUCUACAGUCCGACGAUCCCCGUCUUAUUAAAUAAGUGGUACUCUGUGUAAAGAGCAUGAUUUACAAAAUUAUUAAACAUUCAAAAGUCUUUAAGAAAAAGCUACAUAUCAAAGAAAGUGACGCCAGCAGCACGGCCUCAACAGAGGAUUGAGCAUCA
B21: chr6:53132721:53132722:-_ENSG00000012660_ENST00000304434|hu_hu|FALSE|FALSE (ssRNA)
RNA: GGGAGUUCUACAGUCCGACGAUCUUACCUGUUUGACCACUGCCUCAAAUGUGUGAGAUGUGAUUUUAUGAUAAGCAGUCUAUUAUUUUUAAACAAGAGGUUCUAAACACAUCUUUAGAUUCUAAGCAGAAAGAAAUUACAAGUCAACAGAGGAUUGAGCAUCA
B22: chr15:88518400:88518401:-_ENSMUSG00000022387_ENSMUST00000109381|mus_mus|FALSE|FALSE (ssRNA)
RNA: GGGAGUUCUACAGUCCGACGAUCCCCGUCUUAUUAAAUAAGCGGUACUCUGUGUAAAGAGCAUGAUCUACAAAAUUAUUAAACAUUCAAAAGUCUUUAAAAAAAAAAAAAAACCCUACAGAUUAGAAUAAGUGAGGCCUCGGCCAACAGAGGAUUGAGCAUCA
B23: chr7:90019461:90019462:+_ENSMUSG00000057706_ENSMUST00000082237|mus_mus|FALSE|FALSE (ssRNA)
RNA: GGGAGUUCUACAGUCCGACGAUCCGUCACAAUCGUGUGAUUAUUAAAAUAAUACAGUGUUCUUUGCCAUAAGGCCAUACUAAAAAUAAAAAGAUUUAACCCAGCUACAAAAAAGUUCACUGAACUUAAAUUAAAAUACUUGUACAACAGAGGAUUGAGCAUCA
B24: chr11:120466956:120466957:+_ENSMUSG00000025135_ENSMUST00000093140|mus_mus|FALSE|FALSE (ssRNA)
RNA: GGGAGUUCUACAGUCCGACGAUCCAAGCAGAGGCCUCCAGCACGGCUCGGAACUGUAAUGAGUUUUACUUAUUGAAUAAAGUGUCAAUGUGAUGGGAAAACAAAACAGUCAGCAAAGCUCCUUUCAACCUUGUCCCAGCCAAACAACAGAGGAUUGAGCAUCA

biological target: T1, UNK ZnF1-3; assay: nsRBNS (natural sequence RNA bind-n-seq); RBNS binding buffer (assumed for nsRBNS): 25 mM Tris pH 7.5, 150 mM KCl, 3 mM MgCl2, 0.01% Triton X-100, 500 ug/ml BSA, 20 U/ml SUPERase-In, 4 C; UNK is unkempt and MSI1 is Musashi-1; names of the RNAs are library labels; protein concentration not given here; high values mean tight binding

Binder	binding signal [enrichment R]
B1	0.785
B2	0.484
B3	0.392
B4	0.344
B5	7.03
B6	4.57
B7	0.785
B8	1.06
B9	0.614
B10	1.41
B11	1.05
B12	0.874
B13	0.632
B14	4.08
B15	6.73
B16	0.613
B17	1.75
B18	1.2
B19	3.55
B20	10
B21	1.61
B22	6.27
B23	3.43
B24	1.39
